Growth data for 29 molecules are collected here from PubChem BioAssay (NCI).

“And” between values parts separate entries of the source, which are not always exact repeats. Identical values can stand only once. About 83,000 compounds went through this panel and 20% of them were active in at least one assay; those are over-represented in the sample as a whole.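 Single-concentration screen, 48 h exposure, 96-well plates. Endpoint: percent growth. Below 10 = active.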 Unmarked numbers belong to inactive results. The source made the active and inactive calls.

The assay concerns MDA-MB-468 breast. The experiment in a line: NCI-60 one-dose screen, 48 h (100 = growth as untreated, 0 = no growth, -100 = all killed). The settings on record: 10 µM unless noted.
Turning to `Cc1c(O)c(CN(CCCl)CCCl)cc(CN(CCCl)CCCl)c1O`, the growth is 84.4%. For `O=P1(NCCCl)OCCCN1CCCl` (centres undefined) the value was 99.1%; for `Oc1cc[c]([Hg][Cl])cc1`, 93.6%; for `CNc1ccc(C(=O)CC(O)CCC(C)C2OC(=O)CC(O)CC(=O)CC(O)CC(O)CC(O)CC(O)CC3(O)CC(O)C(C(=O)OC)C(CC(O[C@@H]4O[C@H](C)[C@@H](O)[C@H](N)[C@@H]4O)/C=C/C=C/C=C/C=C/C=C/C=C/C=C/C2C)O3)cc1` (some centres undefined), 36.5%. For the molecule `CNC(=O)Oc1ccccc1-c1ccccc1`, the growth was 113%. Consider `CC12CC[C@H](O)C=C1/C(=N/O)CC1C2CCC2(C)C1CC[C@@H]2O` (some centres undefined), for which the growth is 100%. The value for `CCCCN(CCCC)CC(O)c1ccccc1` (centres undefined) was 116%; that for `CC[C@H](C)[C@H](NC(=O)[C@H]1CCCCN1C)C(=O)N(C)[C@H](C[C@@H](OC(C)=O)c1nc(C(=O)NC23C4C5C2C2C3C4C52C(=O)OC)cs1)C(C)C` (some centres undefined) was -2.75% (active). For `N#CC(N)c1ccccc1` (centres undefined) the value was 98.9%. The value for `CCOC(=O)c1c(C)n(Cc2ccccc2)c2cc(CN(C)C)c(O)cc12` was 73.9%; that for `CCC(=O)C(CC(C)[N+](C)(C)C)(c1ccccc1)c1ccccc1` (centres undefined) was 85.5%. With `CC(=O)O[C@H](C[C@H](C(C)C)N(C)C(=O)[C@@H](NC(=O)[C@H]1CCCN1C)C(C)C)c1nc(C(=O)N[C@@H](Cc2ccccc2)C[C@H](C)C(=O)O)c(C)s1`, the growth is 18.7%. For `CC(=O)O[C@H]1CC[C@@]2(C)C(=CC[C@H]3[C@@H]4C[C@@H](N5CC5)[C@H](C(C)=O)[C@@]4(C)CC[C@@H]32)C1` the value was 79%; for `COC(C(=O)[C@@H](O)[C@@H](C)O)[C@@H]1Cc2cc3cc(O[C@H]4C[C@@H](O[C@H]5C[C@@H](O)[C@H](O)C(C)O5)[C@H](O)C(C)O4)c(C)c(O)c3c(O)c2C(=O)[C@H]1O[C@H]1C[C@@H](O[C@H]2C[C@@H](O[C@H]3C[C@@H](O)[C@@H](O)C(C)O3)[C@@H](O)C(C)O2)[C@H](O)C(C)O1` (some centres undefined), -41.2% (active). The value for `COC(=O)[C@H](Cc1ccccc1)NC(=O)c1csc([C@@H](C[C@H](C(C)C)N(C)C(=O)[C@@H](NC(=O)[C@H]2CCCN2C)C2CC2)OC(C)=O)n1` was -5.59% (active); that for `CCCCS(=O)(=O)Cl` was 104%; that for `CO/N=C1\CC[C@]2(C)[C@H]3CC[C@]4(C)C(=O)CC[C@H]4[C@@H]3C[C@@H]3SC(N)=N[C@@]32C1` was 88.8%. The value for `O=C1c2ccccc2C(=O)N1N1CC1c1ccccc1` (centres undefined) was 104%; that for `CSc1cc(/C=C(\C)[C@@H]2C[C@@H]3O[C@]3(C)CCC[C@H](C)[C@H](O)[C@@H](C)C(=O)C(C)(C)[C@@H](O)CC(=O)O2)n(CCNC(=O)OC(C)(C)C)n1` was 66%; that for `COC(=O)[C@@]1(O)C[C@H]2O[C@]1(C)n1c3ccccc3c3c4c(c5c6ccccc6n2c5c31)C(=O)NC4` was -72.4% (active).

Consider `CC1(C)N=C(N)N=C(N)N1c1ccc(CCCCc2ccc(S(=O)(=O)F)cc2)c(Cl)c1`, for which the growth is 7.5% (active).

As to `COc1ccc2nc(NC(=O)COc3cc(/C=C\c4cc(OC)c(OC)c(OC)c4)ccc3OC)sc2c1`, the growth is -5.6% (active).

On to `Brc1ccc2c(c1)c(-c1nc(-c3c[nH]c4ncccc34)cs1)cn2CCN1CCCCC1`, for which the growth is 79.2%.

As to `Cn1cc(-c2csc(-c3cn(CCN4CCOCC4)c4ccc(F)cc34)n2)c2cccnc21`, the growth is 13.9%. With `C/C=C/CC(C)C(O)[C@H](NC(=O)[C@@H]1CCCN1C(=O)C(C)(C)NC(=O)CCCCCCCCC)C(=O)NC(C)(C)C(=O)N[C@@H](CCC(N)=O)C(=O)N[C@H](CCC(N)=O)C(=O)NC(C)(C)C(=O)NC(C)(C)C(=O)N[C@@H](CCC(N)=O)C(=O)N[C@H](CC(C)C)C(=O)N[C@H](CO)CC(C)C` (some centres undefined), the growth was -75.9% (active) and -84.9% (active). The value for `COc1cc([C@@H]2c3cc4c(cc3[C@H](OC(C)=O)[C@H]3COC(=O)[C@H]23)OCO4)cc(OC)c1OC` was 44.6%; that for `C#Cc1cccc(Nc2nc(Cl)nc3cc(NC(=O)CF)ccc23)c1` was 61.5%; that for `O=C(Nc1ccc(O)cc1)C(Cl)(Cl)Cl` was 95.2%.

Take `O=[N+]([O-])/C=C/c1ccc(Cl)cc1[N+](=O)[O-]`: the growth is -55.9% (active).
